KB-V1 MDR tox: kills drug-selected multidrug resistant KB-V1 cells. 400,000 compounds, 3.4% hits. KB-V1 MDR cells viability, CellTiter-Glo, 72 h. Potency, µM (top dose mostly 46.1 µM), actives largely listed as cytotoxic; note: % is set by controls: 0 for no effect and ±100 for the full control effect; nearly all actives have a fitted effect of over 60% in size
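Compound-treated KB-V1 multidrug-resistant cells, 72 h, 37 degrees C; viability by CellTiter-Glo. Fitted qHTS curves give the values.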
SW480 rereplic: inducers of DNA re-replication in SW480 colon cancer cells; SW480 DNA re-replication, Hoechst DNA content imaging, 48 h; Potency, µM (highest dose often 46.1 µM), inactives show at the top dose re-replication activation, usual class: activators; 340,000 compounds, 1.8% hits; AID 624297; note: % of control where 0% means no effect; nearly all actives have a fitted effect of over 55% in size
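Compounds, transferred as 23 nL by pin tool, were incubated with cells for 48 hr; DNA content per nucleus was then quantified by Hoechst staining and fluorescence plate imaging.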
ELG1 DNA repair: blocks ELG1-dependent DNA repair in HEK293T cells. Potency, µM (series often up to 46.1 µM), for the others: at the highest dose activity change, negative = inhibition, most hits filed as inhibitors. AID 504467. HEK293T ELG1-luciferase reporter, luminescence, 16 h; DNA damage induced by 5-fluorouridine. 330,000 compounds, 2.3% hits; note: % is set by controls: 0 for no effect and ±100 for the full control effect; nearly all actives have a fitted effect of over 55% in size
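Cells (2,000 per well) received 5-fluorouridine plus test compound or DMSO and were incubated 16 hr at 37 °C, 5% CO2. Luciferase activity was read by luminescence 30 min after ONE-Glo addition; signal suppression marked inhibition of damage-induced ELG1 function.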
MCF10A rereplic: DNA re-replication induction in MCF 10a cells; MCF 10A DNA re-replication, Hoechst nuclear intensity, 48 h; Potency, µM (titrated, usually from 46.1 µM), without a hit: at the highest dose activity, positive = re-replication, hits mostly activators; 350,000 compounds, 2.9% hits; AID 624296; note: % of control where 0% means no effect; nearly all actives have a fitted effect of over 50% in size
KB-3-1 cytotox: kills parental KB-3-1 adenocarcinoma cells. KB-3-1 viability, CellTiter-Glo ATP luminescence, 72 h. Potency, µM (titrated, usually from 46.1 µM), most hits filed as cytotoxic. 400,000 compounds, 1.4% hits. AID 1347075; note: % is set by controls: 0 for no effect and ±100 for the full control effect; nearly all actives have a fitted effect of over 60% in size
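Parental KB-3-1 adenocarcinoma cells in phenol-red-free DMEM with 10% FBS were pin-treated with compounds at several concentrations, incubated 72 h at 37 °C, and viability read by CellTiter-Glo luminescence; concentration-effect curves were fitted after normalization.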
Active calls of the source: *; i = inactive; ? = inconclusive; . = not tested or not shown; [ ] = remark or other dose. A selection: hits, their analogues and other compounds. The true share with any hit is near 8.1%. Calls come from the whole dose curve; as a rule, active = well fitted curve in the direction sought with a large enough effect; inconclusive = small, poorly fitted or top-dose-only effect, or another doubt; inactive = no such curve, though single readings can be large; an effect the other way counts as inactive or inconclusive. Potency is the fitted concentration of half-maximal effect.

SMILES	KB-V1 MDR tox	SW480 rereplic	ELG1 DNA repair	MCF10A rereplic	KB-3-1 cytotox
O=P(Nc1ccccc1)(Nc1ccccc1)Oc1ccccc1	i	-7.6%	?	2.1%	i
COc1ccc(-n2c(/C=C/c3ccc(O)c(O)c3)nc3ccccc3c2=O)cc1	i	?	18.3µM*	?	i
NC(=Nc1ccccc1)NN=Cc1c[nH]c2ccccc12	2.59µM*	6.51µM*	.	88.4%	?
Oc1ccc(O)c2c1C1(Cl)C(Cl)=C(Cl)C2(Cl)C1(Cl)Cl	i	?	.	16.4µM*	i
COc1ccc(Cn2c(N)c(C(=O)NCc3ccco3)c3nc4ccccc4nc32)cc1OC	20.6µM*	0.517µM*	?	?	?
Cc1ccccc1N1C(=O)NC(=O)/C(=C\c2cnn(-c3ccccc3)c2)C1=O	i	18.7%	?	?	i
CCCCCn1c(=O)c(C(=O)NCc2ccco2)c(O)c2ccccc21	20.6µM*	1.0%	-3.9%	11.8%	i
COC(=O)Nc1nc2ccccc2[nH]1	3.66µM*	?	.	?	10.3µM*
Cc1ccc(C(=O)NC(O)C(Cl)(Cl)Cl)cc1 (stereo not given)	i	-3.9%	12.4%	-4.3%	i
CC/C(=N\N1CCCCC1)c1c(O)[nH]c(=O)[nH]c1=O	i	-2.4%	-3.0%	-5.7%	i
CCCNc1nc(OC)nc(N2CC3CC(C2)c2cccc(=O)n2C3)n1 (stereo not given)	i	-10.1%	-3.1%	-1.5%	i
CCc1ccc(N2C(=O)NC(=O)/C(=C\c3cccn3CCOc3ccc(C(C)C)cc3)C2=O)cc1	?	?	?	7.31µM*	?
COc1ccc(C(=O)CN2CCCCC2)cc1	?	2.5%	?	-1.8%	i
CCOC(=O)[C@]12Cc3c(cc(OC)c(OC)c3OC)[C@H]1N(C1CCCCC1)C(=O)c1ccccc12	?	.	.	.	3.26µM*
CC(=O)OC1CCC2(C)C(=CC(=O)C3C2CCC2(C)C(OC(C)=O)CCC32)C1 (stereo not given)	?	-3.4%	.	-0.8%	i
Cn1cc(C(=O)OCC(=O)Nc2ccccc2)c2ccccc21	20.6µM*	-6.1%	-15.6%	-1.4%	i
C[C@H]1CC2C3CC=C4C[C@@H](O)CC[C@]4(C)C3CC[C@]2(C)[C@H]1O (stereo not given in full)	18.4µM*	-4.2%	-17.2%	?	i
Cn1c(O)c(C=Nc2ccccc2)c(=O)n(C)c1=O	i	0.0%	7.0%	-8.7%	i
CCC(C(=O)Nc1ccc(Cl)cc1)N1CCCC1=O (stereo not given)	i	-0.6%	.	-3.0%	i
O=C(c1cc2cc(Cl)ccc2[nH]1)N1CCC2(CC1)OCCO2	i	-2.4%	?	23.1µM*	i
CC1=C2C(=O)C3C(CC=C4CC(O)CCC43C)C2CCC12OC1CC(C)CNC1C2C (stereo not given)	i	0.5%	3.2%	-1.9%	i
CCOC(=O)[C@]12Cc3cc(Cl)ccc3[C@H]1N(C1CCCCC1)C(=O)c1cc(OC)ccc12	5.8µM*	.	.	.	1.03µM*
N#CN	.	-6.8%	.	-2.4%	.
Cc1ccc(-n2nc(C)cc2NC(=O)COc2cc(C)cc3oc(=O)c4c(c23)CCC4)cc1	2.06µM*	1.4%	?	-2.4%	i
O=C(O)c1cccc(NC(=O)N2C[C@H]3C[C@@H](C2)c2cccc(=O)n2C3)c1	i	-4.0%	12.3%	?	i
SMILES	KB-V1 MDR tox	SW480 rereplic	ELG1 DNA repair	MCF10A rereplic	KB-3-1 cytotox
CCCCn1c(=O)c(C(=O)Nc2ccccc2S(N)(=O)=O)c(O)c2ccccc21	16.4µM*	15.3%	-15.0%	?	i
CCCCn1c(O)c(C(C)=NCC2CCCO2)c(=O)[nH]c1=O (stereo not given)	i	-3.3%	-7.8%	-181.9%[0.0737 µM]	i
C#CC1(O)CCC2C3CCC4=CC(=O)CCC4(C)C3CCC21C (stereo not given)	.	-2.4%	.	4.9%	.
CCOC(=O)c1c(C)n(CC(O)CN2CCOCC2)c2cc(Br)c(OC)cc12 (stereo not given)	i	-1.1%	?	3.6%	i
COc1ccc(NP(=O)(Oc2ccccc2OC)Oc2ccccc2OC)cc1	?	?	20.6µM*	?	i
CNC(=O)Oc1ccc(-c2cn3cc(C)ccc3n2)cc1	18.4µM*	?	?	7.5%	i
CCOC(=O)[C@]12Cc3ccc(C)cc3[C@H]1N(C1CCCCC1)C(=O)c1ccccc12	2.31µM*	.	.	.	1.16µM*
COc1cc2c(cc1O)CC1c3c(cc(O)c(OC)c3-2)CCN1C (stereo not given)	i	-6.5%	?	2.4%	i
COc1ccc2c(c1)CC1(CN2C)C(=O)NC(=O)N(c2ccc(F)cc2)C1=O (stereo not given)	i	3.2%	-1.2%	7.7%	i
O=C1C=C2C=C[C@@H]3CC2(O1)[C@H]1CCCCN31	?	-49.9%	?	14.0%	?
CS(=O)(=O)c1ccc(C2=C(CNC(=O)c3ccncc3)[C@H]3CC[C@@H](C2)N3Cc2ccco2)cc1	i	.	.	.	i
CCN1CCN(Cc2cc(Br)cc(Br)c2O)CC1	i	-3.2%	4.8%	?	i
CO[C@H]1[C@@H](O)CC(OC2[C@@H](O)CC(OC3[C@@H](O)C[C@H](OC4CC[C@@]5(C)C(CCC6C5CC(O)[C@]5(C)[C@H](C7=CC(=O)OC7)CCC65O)C4)O[C@@H]3C)O[C@@H]2C)O[C@@H]1C (stereo not given in full)	.	9.8%	.	19.7%	.
CC1(C)CC2CCC(O)C2C(CCO)N1 (stereo not given)	.	15.8%	.	?	.
CC1COC2N=C(N[N+](=O)[O-])NC2O1 (stereo not given)	?	-12.3%	-18.4%	-9.0%	?
O=c1[nH]c2ccccc2n1C1CCN(C(c2cccs2)c2nnnn2Cc2ccccc2)CC1 (stereo not given)	14.6µM*	.	.	.	?
Cc1cc(=O)oc2cc(OCC(=O)N3CCN(Cc4ccc5c(c4)OCO5)CC3)ccc12	i	-23.4%	6.51µM*	1.0%	i
N#Cc1cc2c(nc1SCC(=O)Nc1cccc(F)c1)C1CCN2CC1	10.3µM*	.	.	.	?
CCOC(=O)c1c(N)n(CCCOC(=O)c2ccco2)c2nc3ccccc3nc12	?	?	?	?	11.6µM*
COCCCNC(=O)c1c(N)n(Cc2ccco2)c2nc3ccccc3nc12	i	9.2µM*	?	11.6µM*	i
CCC(=NCCC(c1ccccc1)c1ccccc1)c1c(O)n(C)c(=O)n(C)c1=O	?	-3.0%	?	8.2µM*	?

High-throughput results as filed in PubChem BioAssay.
